# Screening results: PubChem, National Center for Advancing Translational Sciences (NCATS)
# Most compounds without a hit are left out; they make up all but 5% or so of the library.
# Tb PYK inh = qHTS of Trypanosoma Brucei Inhibitors; pyruvate kinase (Trypanosoma brucei), Q57TT1; TbPYK enzyme, Kinase-Glo Plus ATP luminescence, 45 min; Potency, µM (highest dose often 76.8 µM), for inactives: at the top dose activity, negative = inhibition, actives largely listed as inhibitors; 410,000 tested, 0.12% active; AID 624173, 2012; also: potency is read from the fitted curve at half-maximal effect; nearly all actives have a fitted effect of over 50% in size
#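 Quantitative HTS: titrated library compounds versus trypanosomal pyruvate kinase in TEA buffer (pH 7.2) containing KCl, MgCl2, BSA and Tween-20. Reactions were initiated with ADP, 130 uM final. Kinase-Glo Plus luminescence was read after 45 min at RT.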
# LmPK inhibitor = qHTS Assay for Inhibitors of Leishmania Mexicana Pyruvate Kinase (LmPK); Q27686; purified LmPK, Kinase-Glo ATP luminescence, 1 h; Potency, µM (highest dose often 57.5 µM), for inactives: top-dose activity change, negative = inhibition, actives largely listed as inhibitors; 290,000 tested, 0.37% active; AID 1721, 2009; also: potency is read from the fitted curve at half-maximal effect
# Target sequence (Q27686 whole entry, looked up): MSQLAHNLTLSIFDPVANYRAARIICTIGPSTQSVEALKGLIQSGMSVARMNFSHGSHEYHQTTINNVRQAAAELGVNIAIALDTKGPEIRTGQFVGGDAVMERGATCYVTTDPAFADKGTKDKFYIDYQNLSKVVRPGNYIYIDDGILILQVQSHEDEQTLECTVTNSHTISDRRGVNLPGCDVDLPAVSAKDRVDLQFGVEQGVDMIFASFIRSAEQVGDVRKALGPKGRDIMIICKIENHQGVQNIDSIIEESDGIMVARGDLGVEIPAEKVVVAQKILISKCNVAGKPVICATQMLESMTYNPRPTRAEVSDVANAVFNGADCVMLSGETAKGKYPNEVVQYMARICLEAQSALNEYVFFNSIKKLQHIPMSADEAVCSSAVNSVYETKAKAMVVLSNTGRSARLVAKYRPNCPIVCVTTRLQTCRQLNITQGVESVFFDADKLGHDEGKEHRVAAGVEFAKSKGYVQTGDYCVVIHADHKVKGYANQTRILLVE
#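 Pyruvate kinase activity monitored as ATP production (luciferase luminescence). Conditions: 0.1 nM enzyme, 0.5 mM PEP, 0.1 mM ADP, 1 h, RT; normalized against uninhibited and no-enzyme wells.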
# VACV Venus inh = qHTS for Stage-Specific Inhibitors of Vaccinia Orthopoxvirus: Venus Reporter Primary qHTS. Potency, µM (titrated, usually from 36.5 µM), without a hit: top-dose activity change, negative = inhibition, actives largely listed as inhibitors. 330,000 tested, 0.46% active. AID 720580, 2013. Vaccinia virus Venus reporter expression, fluorescence; calls by dose curve; tested in A549 cells; also: potency is read from the fitted curve at half-maximal effect; nearly all actives have a fitted effect of over 30% in size
# HCMV inh = qHTS Assay for inhibitors of the human cytomegalovirus (HCMV); HFF cells, HCMV-luciferase reporter, 72 h; hits give low values; activity change, negative = inhibition, % at 57.5 µM; 410,000 tested, 4.5% active; AID 1259415, 2018; in the data active = activity change below about -60%; inconclusive = no clear call, values can overlap the other calls; inactive = above about -39%
#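 Screen run at 2 compound doses on HFFs infected with reporter HCMV, MOI 1 PFU/cell. Luciferase activity from cell lysates at 72 h post infection gave inhibition relative to buffer-only and Salinomycin wells.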
# Vaccinia mCherry = qHTS for Stage-Specific Inhibitors of Vaccinia Orthopoxvirus: mCherry Reporter Primary qHTS; Vaccinia virus mCherry reporter infection, fluorescence; Potency, µM (titrated, usually from 36.5 µM), without a hit: at the top dose activity change, negative = inhibition, most hits filed as inhibitors; 310,000 tested, 0.63% active; AID 720579, 2013; calls by dose curve; tested in A549 cells; also: potency is read from the fitted curve at half-maximal effect; nearly all actives have a fitted effect of over 35% in size
# * marks the source's active call; other numbers are inactive results; i = inactive; ? = inconclusive; · = no result shown; [ ] = dose if it differs, or a comment. Unless noted, calls follow the shape of the dose curve; as a rule, active = well fitted curve in the direction sought with a large enough effect; inconclusive = small, poorly fitted or top-dose-only effect, or another doubt; inactive = no such curve, though single readings can be large; an effect the other way counts as inactive or inconclusive. % is scaled to controls: 0 for no effect and ±100 for the full control effect.
SMILES,Tb PYK inh,LmPK inhibitor,VACV Venus inh,HCMV inh,Vaccinia mCherry
COc1cccc(CNc2nc3cc(-c4cccc(OC)c4)sc3c(=O)n2C)c1,0%,·,-29%,18,-3%
CCCCC(CC(O)COCCC)c1n[nH]c(=S)n1-c1ccccc1 (stereo unspecified),11µM*,?,-3%,15,-19%
C=CCn1c(-c2ccccc2)c[nH]c1=S,?,13µM*,·,99,·
Cc1ccc(S(=O)(=O)N(C)C)cc1NC(=S)NC1CCCC(C)C1C (stereo unspecified),0%,3%,-15%,?,-3%
CCOCCCNC(=S)NCCCNc1nc2ccc(C)cc2cc1C#N,·,3%,·,-91*,·
CC(C)=CCc1c(O)ccc(C(=O)Cc2ccccc2)c1O,0%,3%,?,?,?
CCCCNC(=O)c1onc(CSc2cccc(OCC)c2)c1C(=O)O,1%,9%,-7%,-10,-19%
COc1cc2ncnc(NCc3ccco3)c2cc1OC,0%,3%,·,-8,·
CCc1ccccc1NS(=O)(=O)c1ccc2[nH]cc(C(=O)NCC3CCCO3)c(=O)c2c1 (stereo unspecified),2%,-1%,-9%,26,-6%
COc1ccc(-c2coc3c(C(=O)NCCN4CCOCC4)cccc23)c(C)c1,5%,·,-29%,-32,1%
CCN(Cc1ccncc1)C(=O)c1cc(COc2ccc(C)c(C)c2)on1,-3%,-4%,-14%,-74*,i
COc1ccc(NC(=O)CCCN2C(=O)COc3ccc(C)cc32)cc1OC,1%,·,-15%,-8,-14%
Cc1ccc(S(=O)(=O)N2C[C@H]3n4c(=O)ccc(=O)n4C[C@H](OC(=O)NC4CC4)[C@@]3(O)C2)cc1,-2%,·,-13%,-25,-6%
Cc1cc(Br)ccc1SCC(=O)OC/C(O)=C(\C#N)c1nc2ccccc2[nH]1,-1%,0%,·,-84*,·
CCOc1ccc2nc(N3C(=O)CNC3=S)sc2c1,?,?,11%,-106*,-13%
Nc1cccc(C(=O)OCC(=O)Nc2cccc3c2C(=O)c2ccccc2C3=O)c1,-11%,-3%,-28%,-8,?
Cc1ccc(C(=O)CSc2cnc3ccccc3n2)cc1C,-10%,-3%,13%,-61*,-14%
Cc1cc(NCc2ccccn2)n2nc(C)c(-c3ccc(Cl)cc3)c2n1,7%,10%,?,-99*,?
Cc1ccccc1NC(=O)CCn1c(=O)oc2ccccc21,2%,1%,7%,-21,i
CCn1c(SCc2ccc(C(=O)Nc3cc(C)cc(C)c3)cc2)nnc1-c1ccncc1,-7%,4%,?,-62*,·
Cn1c(SCc2nc3cc(C(=O)O)ccc3c(=O)[nH]2)nnc1C(F)(F)F,-6%,-2%,-4%,-20,i
O=c1c(-c2cccs2)cc(-n2c(=O)[nH]c3ccccc32)cn1-c1ccccc1,·,·,·,-6,·
COCCNC(=O)C(c1ccccc1F)N(C(=O)C(=O)NC1CCCC1)C1CCCCC1 (stereo unspecified),-8%,9%,-17%,-80*,i
COc1ccc(Nc2nnc(SC(C(=O)Nc3cc(C)ccc3C)c3ccccc3)s2)cc1 (stereo unspecified),2%,-2%,-2%,-100*,-2%
CCOc1cc(Br)c(C(C)NC(=O)c2cccnc2)cc1OCC (stereo unspecified),5%,·,·,-11,·
SMILES,Tb PYK inh,LmPK inhibitor,VACV Venus inh,HCMV inh,Vaccinia mCherry
CC(C)(C)CC(C)(C)NC(=O)c1ccccc1,1%,-1%,-12%,8,-20%
COc1cc2c(-c3ccc(O)cc3)nc3c(c(C)nn3-c3ccccc3)c2cc1OC,2%,2%,-27%,-72*,-8%
CCOc1ccc(N2C(=O)/C(=C/c3cccs3)N(CC(=O)OC)C2=S)cc1,2%,1%,·,18,·
CCCCN(CC)Cc1ccc(CNC(=S)Nc2cccc(F)c2)o1,3%,2%,-16%,-23,-9%
COC(=O)c1ccc(Oc2nc(C)cc(Oc3ccccc3)n2)cc1,0%,9%,7%,-27,-10%
CC(=O)N1CCN(c2ccc(NC(=O)c3ccc(Br)o3)cc2Cl)CC1,-22%,-3%,·,-31,·
Cc1ccc(NCc2n[nH]c(=S)n2-c2ccccc2)cc1,2.8µM*,2%,-5%,-14,-12%
